Only some compounds are listed: those with a hit (about 2.3% of all), similar ones and a draw of the others.
HTR2A ag = agonists of mouse serotonin 5-HT2A receptor (HTR2A); activation, % at 7.6 µM; CHO-K1 mHTR2A beta-arrestin complementation, luminescence; percent of 30 µM serotonin response; AID 624169; P35363; 360,000 tested, 0.66% active;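 active = activation above a run cutoff, the mean activation of all tested compounds plus 3 SD, cut at about 14% in these data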
ABHD5-PLIN5 inh = ABHD5-PLIN5 protein interaction inhibition; inhibition, % at 4 µM; Split G. princeps luciferase complementation, luminescence, 4 h; AID 602281; 360,000 tested, 0.78% active; Q00G26+Q8WTS1;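 active = inhibition above the mean inhibition across every tested compound plus 3 SD, cut at about 22% in these data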
Target sequence (Q00G26 whole entry, looked up): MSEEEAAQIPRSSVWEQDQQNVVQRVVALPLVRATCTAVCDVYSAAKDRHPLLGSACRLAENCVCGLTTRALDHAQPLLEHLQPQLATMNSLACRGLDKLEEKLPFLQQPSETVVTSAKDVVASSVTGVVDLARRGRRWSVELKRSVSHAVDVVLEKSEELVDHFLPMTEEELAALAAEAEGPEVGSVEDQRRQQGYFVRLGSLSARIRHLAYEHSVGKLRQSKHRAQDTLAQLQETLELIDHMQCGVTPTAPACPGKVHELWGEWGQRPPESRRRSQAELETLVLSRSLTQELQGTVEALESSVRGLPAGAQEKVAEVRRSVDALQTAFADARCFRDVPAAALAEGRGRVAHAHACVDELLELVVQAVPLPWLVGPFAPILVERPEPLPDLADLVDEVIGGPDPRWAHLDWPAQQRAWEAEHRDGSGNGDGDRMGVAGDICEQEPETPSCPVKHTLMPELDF
Target sequence (Q8WTS1 whole entry, looked up): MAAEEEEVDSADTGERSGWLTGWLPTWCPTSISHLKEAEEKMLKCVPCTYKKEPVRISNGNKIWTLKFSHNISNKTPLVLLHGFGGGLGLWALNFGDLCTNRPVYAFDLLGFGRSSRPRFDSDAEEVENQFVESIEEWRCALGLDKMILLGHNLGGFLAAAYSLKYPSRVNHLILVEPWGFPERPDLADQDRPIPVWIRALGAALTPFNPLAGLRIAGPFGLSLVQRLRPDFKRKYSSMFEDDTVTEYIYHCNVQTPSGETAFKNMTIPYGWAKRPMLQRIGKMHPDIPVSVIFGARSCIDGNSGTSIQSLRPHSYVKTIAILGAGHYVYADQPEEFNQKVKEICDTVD
Granule exo inh = blocks lytic granule exocytosis; TALL-104 LAMP-1 surface exposure, flow cytometry; cells stimulated with thapsigargin and PMA; inhibition, % at 10 µM; 360,000 tested, 0.66% active; AID 651702;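 active = inhibition above about 55%, limit read from the data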
B2AR ag = activates human beta-2 adrenergic receptor causing internalization. Am2.2-beta2AR cells, FAP receptor internalization, flow cytometry. response, % (no concentration beside the values). 340,000 tested, 0.43% active. AID 504454;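 active = response above a set limit, near 3 SD of response in nonfluorescent compounds, cut at about 42% in these data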
NTR1 agonist = agonists of human neurotensin receptor NTR1. 330,000 tested, 0.17% active. AID 493036. P30989. activation, % at 20 µM. NTR1-U2OS beta-arrestin-GFP spot imaging, agonist mode;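 active = activation at or above 40% of the spot to cytoplasm intensity ratio, with at least 20 cells analyzed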
Hits are given with their value; 0 = inactive; - = no result given.

SMILES	HTR2A ag	ABHD5-PLIN5 inh	Granule exo inh	B2AR ag	NTR1 agonist
Cc1cc2c(=O)n(Cc3ccco3)c(SCC(=O)c3ccc(Cl)s3)nc2s1	0	0	0	52	0
CCOC(=O)C1=C(C)NC(C)=C(C(=O)OCC)C1c1cccc([N+](=O)[O-])c1	0	0	0	-	-
CC(=O)Nc1ccc(NC(=O)COC(=O)c2cc(S(=O)(=O)N(C)C)ccc2N2CCCC2)cc1	0	0	0	0	0
CC(C)(C)c1ccc(CN2N=Nc3ccccc3S2(=O)=O)cc1	0	0	97	0	0
Oc1ccc(N2CCN(c3nnnn3-c3ccccc3)CC2)cc1	0	0	0	0	0
O=C(Nc1cccc(Cl)c1)C1COc2ccccc2O1 (stereo not drawn)	0	0	0	0	0
Clc1cc(Br)ccc1OCCCNCc1ccccc1	0	22	0	0	0
CN1C(=CC=C2C=C(I)C(=O)C(I)=C2)C(C)(C)c2ccccc21	0	0	89	0	-
CCCNC(=O)CN(c1cccc(F)c1)S(C)(=O)=O	0	0	0	0	0
N#Cc1c(Nc2ccc(Cl)cc2)s[nH]c1=O	0	0	83	0	0
O=C(N/N=C/c1cccc([N+](=O)[O-])c1)c1cc[n+](CCO)cc1	0	0	0	46	0
O=c1c2cc(F)ccc2sn1-c1ccccc1	0	99	0	0	0
COc1ccc(-n2c(-c3cc(-c4ccccc4)sc3N)n[nH]c2=S)cc1	0	0	91	0	0
COc1ccc(C(=O)c2no[n+]([O-])c2C(=O)c2ccc(OC)cc2)cc1	0	0	103	44	0
O=C1O[C@@H](c2ccccc2)C[C@@H](O)C(=O)CCCc2ccccc21	0	0	0	-	-
CN(C)c1ccc(/C=C2\SC(=O)N(CC(O)Cn3c4ccccc4c4ccccc43)C2=O)cc1 (stereo not drawn)	0	0	0	0	0
O=C(/C=C/c1ccccc1)c1ccccn1	0	23	0	0	0
C=CCN1c2ccccc2[C@]23C[C@@H](C(=O)OC)N(C(=O)NCCC)C2=NC(C(=O)OC)=C(C(=O)OC)[C@H]13	0	0	0	0	0
Cc1ccc(S(=O)(=O)NC(C)(C)CSc2ccccn2)cc1	0	0	0	0	0
O=S(=O)(c1cccc(COc2c(Cl)cccc2Cl)c1)N1CCOCC1	0	0	0	0	0
COc1ccc(-c2ccc(C(=O)NC3CCCCC3)c3occc23)c(C)c1	0	0	0	-	-
CCN(C(=O)CSC1=Nc2ccccc2C2CC=NN12)C1CCS(=O)(=O)C1 (stereo not drawn)	0	0	0	0	0
Cc1ccc(Cn2nc(C)c(C(=O)NCC(c3cccs3)N3CCOCC3)c2Cl)cc1 (stereo not drawn)	0	0	0	0	0
Clc1ccc(NN(Cc2ccncc2)c2ccc(Cl)cc2)cc1	0	0	0	-	-
CCNC(=O)/C(C#N)=C/c1c(N2CCOCC2)nc2ccccn2c1=O	0	0	0	47	0
SMILES	HTR2A ag	ABHD5-PLIN5 inh	Granule exo inh	B2AR ag	NTR1 agonist
O=C(CCCn1cnc([N+](=O)[O-])n1)Nc1ccc(Cl)c(Cl)c1	0	28	0	0	0
N#C/C(=C\Nc1ccccc1O)c1nc2ccccc2o1	0	0	86	0	-
COC(=O)C(C)Oc1cc(OC(C)C(=O)OC)c2c(-c3ccccc3)cc(=O)oc2c1 (stereo not drawn)	0	0	63	0	0
Cc1cc(NC(=O)CCS(=O)(=O)c2nc(-c3ccccc3)cc(C(F)(F)F)n2)no1	0	42	0	0	0
COc1ccc([C@H]2[C@H](C(=O)OC(C)(C)C)N3N=Cc4ccccc4C3C23C(=O)c2ccccc2C3=O)cc1OC (stereo partly drawn)	0	0	63	0	0
CC1CCC(C(C)C)C(OC(=O)Cn2c(-c3ccc(Br)cc3)[n+](C)c3ccccc32)C1 (stereo not drawn)	0	0	0	0	0
C/C(=N\NC(=O)CNC(=O)c1ccccc1F)c1ccco1	0	0	0	0	0
COC(=O)c1cn(C(=O)c2cc(C)cc(C)c2)c2ccccc12	0	0	0	0	0
Cc1ccccc1NC(=O)COC(=O)c1ccc(S(C)(=O)=O)c([N+](=O)[O-])c1	0	0	0	0	0
O=C(NCc1ccc(F)cc1)c1cc(C2CCCN(C(=O)c3ccc4c(c3)CCO4)C2)on1 (stereo not drawn)	0	0	0	-	-
O=C(/C=C/c1ccccc1F)c1ccoc1	0	31	0	0	0
O=C(/C=C/c1cccnc1)c1ccc(NC(=O)c2cccc(Br)c2)cc1	0	50	0	0	0
Cc1cc(NC(=O)C(C)SCC(=O)OCc2c(Cl)cccc2Cl)no1 (stereo not drawn)	0	0	0	0	0
CC12CCC3C(CCC4CC(O)CCC43C)C1CC(O)C2 (stereo not drawn)	0	0	0	0	-
CCCN(C(=O)c1cccc(-n2cccc2)c1)c1c(N)n(Cc2ccccc2)c(=O)[nH]c1=O	0	0	0	0	0
Cc1ccc(NC(=S)N(CCCN2CCCC2)Cc2cccn2Cc2ccc(Cl)cc2)cc1C	0	0	81	0	0
COc1ccc(C/C(C)=N/NC(=S)Nc2ccc(Cl)cc2)cc1	0	0	0	58	0
NC(=O)NC(=O)COC(=O)CC12CC3CC(CC(C3)C1)C2	0	0	0	0	0
COC(=O)c1ccc(/C=C2\SC(=S)N(CCCC(=O)NCCCN3CCOCC3)C2=O)cc1	0	0	78	0	0
CCCC(=O)Nc1nnc(-c2ccc(Cl)s2)o1	27	0	0	0	0
CC1(C)OC1COc1c2ccoc2cc2oc(=O)ccc12 (stereo not drawn)	0	0	80	0	0
CCOC(=O)c1cc2c(=O)n3ccccc3nc2n(Cc2ccco2)c1=NC(=O)c1cccc(OC)c1	0	0	0	0	0
CC(C)OC(=O)C1CC(C)(O)C(=O)C(C(=O)OC(C)C)C1c1ccc([N+](=O)[O-])cc1 (stereo not drawn)	0	0	0	0	0
C=C1CC(COc2cc(=O)oc3ccccc23)(c2ccccc2)OC1=O (stereo not drawn)	0	0	0	72	-
CC1(c2ccc(Cl)cc2)NC(=O)N(CC(=O)Nc2cccnc2Cl)C1=O (stereo not drawn)	0	0	0	0	0
COc1cccc(/C=N/NC(=O)c2[nH]nc3c2CCc2ccccc2-3)c1	0	0	81	0	0
Cc1ccccc1N1C(=O)CC(c2c[nH]c3ccccc23)C1=O (stereo not drawn)	0	0	0	0	0
CC(OC(=O)/C=C/c1ccc2ccccc2n1)C(=O)N(C)c1ccccc1 (stereo not drawn)	0	0	0	0	0
CCN1CCN(c2nc(N)c([N+](=O)[O-])c(Nc3ccc(C)c(C)c3)n2)CC1	0	0	0	63	0
COC(=O)C(C)NC(=O)CNS(=O)(=O)c1ccc(F)cc1 (stereo not drawn)	0	0	0	0	0
